# Experimental data reported in the supplement of paper PMC10105736.
# Values without a mark were called inactive.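 How the source made its calls: active = MAPPIT score above the 99th percentile of random reference set scores in the same batch; inactive = at or below it.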
# B1: msl-2 (protein)
# chain: MAQTAYLKVTRIAMRSASNLSKRRVEELNSGLGELRQLLSCVVCCQLLVDPYSPKGKRCQHNVCRLCLRGKKHLFPSCTQCEGCSDFKTYEENRMMAAQLLCYKTLCVHLLHSALFGELAGMRPQVARELVPRIKLPPKTTQEFIREGSNISDTFDIFLPQPDLPFLKDMPTSLPAETPPTSAVTTPELPYDHHLNISDIEAEAAATAEQGHFSPLPLLPTGSRMGMLSHAGQIVIATESSESGFMDQAWTDQVDLSGTVSVSKYTNSGNNFAVSYVMPTSATTKFDPQELQIGQVVQMADSTQLAVLAAVEETVETSTQLTVLSTTVEETVETSTQLEVLTSAEEPNEISDQLANLQVEESDEALVEETVEEAEGTSIPSEVVAEHMEEDQHLDVHTSQSPTQTEMEEAVEEHVATKTQLGHVQTELQDAESLQKDFEDAKAAAEEAKEKEKDLHAISAELQKEDSDEPTLKRKRTRTLKASQAAKIEPVPSEVKTKVQSGKGALRRIRGKDKEEKVKPPKPKCRCGISGSSNTLTTCRNSRCPCYKSYNSCAGCHCVCCKNPHKEDYVESDEDDDLEDFEMPKDVPEPMTQSEEPVVAEPRQEENSMAPPDSSAPISLVPLNNLQQSQHPLVLVQNEKGEYQGFNIFQGSKPLDPVTVGFTIRVQLQHTDGFGSLPQYAYIMPTIDPPNPPAPSLSPPPPPAPDREVIEPPAKKFRTSRTRRGRANFSALDTVDELVSGGSRSNSAAGDRSSATDNAHSLFEEIMSGSDDL
# B2: Sf3b3 (protein)
# chain: MYLYNLTLQKATGVTHAVHGNFSGGKQQEVLLSRGKSLELLRPDSNTGKVHTLLSTEIFGCVRALMAFRLTGGTKDYIVVGSDSGRIVILEYNPSKNALEKVHQETFGKSGCRRIVPGQYFAIDPKGRAVMIGAVEKQKLAYIMNRDTQARLTISSPLEAHKSNTLTYHMVGVDVGFDNPMFACLEIDYEEADMDPSGDAAQRTQQTLTFYELDLGLNHVVRKYSEPLEEHANFLVSVPGGNDGPSGVLICSENYLTYKNLGDQHDIRCPIPRRRNDLDDPERGMIFICSATHRTKSMYFFLLQTEQGDIFKITLETDDDVVSEIKLKYFDTVPPATAMCVLKTGFLFVASEFGNHYLYQIAHLGDDDDEPEFSSAMPLEEGETFFFAPRALKNLVLVDELPSFAPIITSQVADLANEDTPQLYVLCGRGPRSTLRVLRHGLEVSEMAVSELPGNPNAVWTVKKRADDEFDAYIIVSFVNATLVLSIGETVEEVTDSGFLGTTPTLCCAALGDDALVQVYPDGIRHIRSDKRVNEWKAPGKKSITKCAVNQRQVVITLSGRELVYFEMDPTGELNEYTERSEMPAEIMCMALGTVPEGEQRSWFLAVGLADNTVRILSLDPNNCLTPCSMQALPSPAESLCLVEMGHTESTTQGGLDDDAPAQRSGNNKGTIYLNIGLSNGVLLRTVLDPVSGDLADTRTRYLGSRPVKLFRIKMQGSEAVLAMSSRTWLSYYHQNRFHLTPLSYETLEYASGFSSEQCSEGIVAISTNTLRILALEKLGAVFNQVAFPLQYTPRTFVIHPDTGRMLIAETDHNAYTEDTKSARKEQMAEEMRSAAGDEERELAREMANAFINEVLPEDVFSSPKAGLGLWASQIRCLDAMHGQTMFSVPLTQNEAIMSMAMLKFSIAADGRYYLAVGIAKDLQLNPRISQGGCIDIYKIDPTCSSLEFMHRTDIDEIPGALCGFQGRLLAGCGRMLRIYDFGKKKMLRKCENKHIPYQIVNIQAMGHRVYVSDVQESVFFIRYRRAENQLIIFADDTHPRWVTATTLLDYDTIAIADKFGNLSIQRLPHSVTDDVDEDPTGTKSLWDRGLLSGASQKSENICSFHVGEIIMSLQKATLIPGGSEALIYATLSGTVGAFVPFTSREDYDFFQHLEMHMRNENPPLCGRDHLSYRSSYYPVKNVLDGDLCEQYLSIEAAKQKSIAGDMFRTPNQICKKLEDIRTRYAF
# B3: Hsp60B (protein)
# chain: MFRSCVPKAITSSRCFARMYSKDVRFGSGVRAMMIRGVDILADAVAVTMGPKGRSVIVERPWTSPKITKDGFTVARSIALKDQHMNLGAKLVQDVADNTNESAGDGTTTATVLARAIAKEGFNQITMGANPVEIRRGVMLAVDVVKDKLKEMSKAVETREEIQQVATLSANGDTEIGRLIGEATDKVGPRGTITVKDGKRLKDELNIIQGLRFDNGYVSPFFVNSSKGSKVEFANALVMISLKKITGLSQIVKGLEQSLRQRRPLIIIAEDISGEALNALVLNKLRLGLQVCAVKSPSYGHHRKELIGDISAATGATIFGDDINYSKMEEAKLEDLGQVGEAVISKDSTMLLQGKPKTGLLEMRIQQIQDELAEKQIKPEQRDRLRQRLSALTKGVAVLHIGGGSEVEVNEKKDRVVDALNATRAAIEEGIVPGGGTAFLRCIPYLQELKTESADLQKGVDIVCNALRMPCQTIAQNAGVDGPMVVAKVLNGSEDYGYDAMGDEYCRLVEKGIIDPTKVLRTAITDAAGVASLLSTTEVVITDSRNDDLLSKLSGAGGGMDDGLDMNMGGLEELAALSGLGGMGGMGGMGGMGGMGGMGGGFGGMGAGGGMSASASNDGPTAEEMNEMVKAIPGMEQVEVRDIDSGMM
# B4: Clp (protein)
# chain: MDILLANVSGLQFKAERDLIEQVGAIPLPFYGMDKSIAAVCNFITRNGQECDKGSACPFRHIRGDRTIVCKHWLRGLCKKGDQCEFLHEYDMTKMPECYFYSRFNACHNKECPFLHIDPQSKVKDCPWYKRGFCRHGPHCRHQHLRRVLCMDYLAGFCPEGPSCKHMHPHFELPPLAELGKDQLHKKLPTCHYCGELGHKANSCKQYVGSLEHRNNINAMDHSGGHSGGYSGHSGHIEGADDMQSNHHSQPHGPGFVKVPTPLEEITCYKCGNKGHYANKCPKGHLAFLSNQHSHK
# B5: Lis-1 (protein)
# chain: MKMVLSQRQREELNQAIADYLGSNGYADSLETFRKEADLSTEVEKKFGGLLEKKWTSVIRLQKKVMELEAKLTEAEKEVIEGAPTKNKRTPGEWIPRPPEKFSLTGHRASITRVIFHPIFALMVSASEDATIRIWDFETGEYERSLKGHTDSVQDVAFDAQGKLLASCSADLSIKLWDFQQSYECIKTMHGHDHNVSSVAFVPAGDYVLSASRDRTIKMWEVATGYCVKTYTGHREWVRMVRVHIEGSIFATCSNDQTIRVWLTNSKDCKVELRDHEHTVECIAWAPEAAASAINEAAGADNKKGHHQGPFLASGSRDKTIRIWDVSVGLCLLTLSGHDNWVRGLAFHPGGKYLVSASDDKTIRVWDLRNKRCMKTLYAHQHFCTSIDFHKAHPYVISGSVDQTVKVWECR
# B6: Srp68 (protein)
# chain: MVVQEDNPNTGDVQEKTETAPVAEPSKIFTVEILHMIKDAQQQHGLRHGDFQRYRGYCSRRIRRLRKALKYPQGDKRHFKRRDVTIGQLTGKKADERFIHIPLICAERAWAYAMQLKQESNTEPRKRFHLVNKLRRACFYALQLQELCNTEAFDARTKLECEAYVAWMHGTLHFELQLWKTAGEHLKRAQVVYENLGKALPEDEQELYRAKVNEFTPNLRYCAYNISGGASGGKIDEILELRAQGVLENLDVLVSQTKTESSEGLQTIDWRGRKVTVRPEKVRLFLLSAQELDKSLAKTTKQDAKIELIERILMDCKDAIQAVRDEIKQDPKLRSLTTGQTVSGVQYLLAYLSYIRHSRTLQRNLCLVEQAKLNFYDPNLQSQQNVGDGKRVRPQDLARLYEIILQNVTEMQQINGLEDDATYQSEVENLAITFKAFRCYYIALTLIDIKKWKEAVALYERASNYATEALKGKSSPEFQLQEELKKVVSAIDGCKFSAHAYSVLEDDNSEESGTTTKSQKTTKPLYERLSLYKEDQSLHTKAPNVFKLTPDMEPIPCKPIFFDLAMTYVELPSLEGKLESPGKKGASITGFVKGFLGWGGGGNK
# B7: HBS1 (protein)
# chain: MSRHRIVRTMDYNDEYDGYDDIYGHSVEDEHCISPTDAQQWLYDRARGQQSISAFISKNKDIQEEEADEDEDEDAAFAKARRDSESFQMPQLDEIEQAKLSSCVDEVRSVVGDAVSERRIVETSMKFDYDMQKILDEILNEETNKSAKPAVNKMKAPAAPVLPKTVSKTVPTPPPKISLKEPRRGFEIPSPKVPSSPVVSGRNTPVDISAGDDISRSSATVFKVSKEQAVRNARQLYEKERADQKSHIHMIVIGHVDAGKSTLMGHLLYDTGNVSQRVMHKHEQESKKLGKQSFMYAWVLDETGEERARGITMDVGQSRIETKTKIVTLLDAPGHKDFIPNMISGATQADVALLVVDATRGEFESGFELGGQTREHAILVRSLGVNQLGVVINKLDTVGWSQDRFTEIVTKLKSFLKLAGFKDSDVSFTPCSGLTGENLTKKAQEPALTNWYSGRHLLDVIENFKIPERAIDRPLRMSVSDIYKGTGSGFCISGRVETGVLCLNDKVLVGASREQAQVKSLTMNEFPQTCVFAGDQVSVTLPALDINNVTVGCIISDPQTPIPVTTRFQARIIVFNVKVPITMGFPVLLHHQSLIEPAVVCKLTASIHKSTGEVVKKKPRCLGNNSCALVELETSRPICIERYADFKELGRVMLRVAGVTIAAGMVTKIR
# B8: Coprox (protein)
# chain: MNALRHTISLVSLGTFQLVRRTRGPHARGFLLGTGLGLASFSAVTYAHSAEAVDPKVNGVQMNTSRFMAEPITDSKALLGDKENMRHRMEILIMEIQAEFCRALEAEENCGQKFKVDRWERPEGGGGITCVLQDGDVFEKAGVNISVVTGSLPPAAVQQMRARGKNLKEGASLPFFASGVSAVIHPRNPHVPTIHFNYRYFEVETAKGEKQWWFGGGTDLTPYYLCEKDASHFHQTLKSACDEHDPTYYPRFKKWCDDYFRIKHRNESRGIGGIFFDDIDSPNQEAAFNFVSSCARAVIPSYVPLVRKHKNREYGNNERQWQLLRRGRYVEFNLIYDRGTKFGLYTPGARYESILMSLPLHARWEYMHEPKSQSEEGKLMKVLKNPKDWV
# B9: rswl (protein)
# chain: MLKHFARWRLGSQLLKGCAAPVRQASKTSSAENLIAGTEEPQKKFVNPFSQPAPALSNDTISENKEERDKRLKVLQLEADIAHQEGRRVPSLEFFKDHHWEHVLTLPTKSARIKYFGYLWQIEMKKEADQRKKAERAKEAERRVAEMRKEREENTHIIYGLGHTSLFLRIYDTTINHWQNNRLTRAMQFAPKMVLDCSYDEHMNNREATYAAKQLMMCFAENRMNDEPFDLHYCNTQMDSRCMQSLQRYIPTMHNPEFPINLHSKCFTELFPKQNLVYLTPHCREDLVTYNPDDIYIVGAMVDTMNNEPLSLAKAKRLGLRMARLPLDRYLQWGSGSGKSLTLNQMINIMLDLKKTGDWDTALKHVPRRKVVQNEFQPRREKDHWSTGTRARKLNMRIDHLFDFDENRRQATSYATPQNVRQRREGLEFQLDTWATGKQKKKQRQN
# Assays:
# Assay in all cases: MAPPIT interaction score (arbitrary units); higher = stronger binary interaction signal, active = hit call of the paper
# [1] = biological target: JIL-1; conditions: MAPPIT configuration: N-N; pair source set: Lit-BM-16
# [2] = biological target: TrxT; conditions: MAPPIT configuration: N-N; pair source set: screen_2
# [3] = biological target: Hsp60B; conditions: MAPPIT configuration: N-N; pair source set: Lit-BS-16
# [4] = biological target: JMJD4; conditions: MAPPIT configuration: N-N; pair source set: Curagen_low_conf
# [5] = biological target: Pdha; conditions: MAPPIT configuration: N-N; pair source set: Lit-BS-16
# [6] = biological target: Pih1D1; conditions: MAPPIT configuration: N-N; pair source set: Finley_Y2H
# [7] = biological target: Sms; conditions: MAPPIT configuration: N-N
# [8] = biological target: Jupiter; conditions: MAPPIT configuration: N-N; pair source set: DPIM
# [9] = biological target: Hsp27; conditions: MAPPIT configuration: N-N; pair source set: Curagen_low_conf
# [10] = biological target: Jheh2; conditions: MAPPIT configuration: N-N; pair source set: Lit-BS-16
# [11] = biological target: Ing3; conditions: MAPPIT configuration: N-N; pair source set: Curagen_low_conf
# [12] = biological target: Ilp6; conditions: pair source set: RRS
# 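Further: HEK293T cells with Epo stimulation, STAT-responsive firefly luciferase reporter, fold induction versus unstimulated cells divided by the larger fold induction of two negative controls lacking either bait or prey.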
binder,measurement,setting,value
B1,MAPPIT interaction score,[1],0.418
same,MAPPIT interaction score,[2],0.135
B2,MAPPIT interaction score,[3],1.36
B3,MAPPIT interaction score,[4],0.939
same,MAPPIT interaction score,[5],1.16
same,MAPPIT interaction score,[6],0.845
same,MAPPIT interaction score,[7]; pair source set: Finley_Y2H,1.94
same,MAPPIT interaction score,[7]; pair source set: Lit-BM-16,1.8
B4,MAPPIT interaction score,[8],-0.085
B5,MAPPIT interaction score,[9],-0.515
B6,MAPPIT interaction score,[10],-0.0601
B7,MAPPIT interaction score,[11],0.0794
B8,MAPPIT interaction score,[12]; MAPPIT configuration: N-C,0.0185
same,MAPPIT interaction score,[12]; MAPPIT configuration: N-N,-0.101
B9,MAPPIT interaction score,[8],0.211
